ssDAF12 agonist: S. stercoralis DAF-12 nuclear receptor activators, primary screen, cell-based, luminescence, HEK293, GRIP1 co-expression, lit1-tk-luc; AID 652126, 2013; activation, % at 6.8 µM; HEK293 ssDAF-12/GRIP1 lit1-tk-luc reporter; % of 3 µM dafachronic acid response; actives 1% (n = 370,000);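 active means activation above the mean over all tested compounds plus 3 SD, cut at about 0.9% in these data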;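 further: 0% = DMSO-only wells and 100% = 3 µM delta7-dafachronic acid wells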
hgDAF12 agonist: H. glycines DAF-12 receptor agonists, primary screen, cell-based, luminescence, HEK293, GAL4 fusion, UAS-luciferase | HEK293 GAL4-hgDAF12 UAS-luciferase reporter, agonist luminescence; normalized to butyrate control | activation, % at 6.8 µM | actives 1.8% (n = 370,000) | Nuclear hormone receptor DAF-12 (Heterodera glycines), GAL4 fusion;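 active means activation above a cutoff set at the mean of all screened compounds plus 3 SD, cut at about 10% in these data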;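 further: 0% = DMSO wells and 100% = sodium butyrate wells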
hcDAF-12 act: H. contortus DAF-12 nuclear receptor activators, primary screen, cell-based, luminescence, HEK293, lit1-tk-luc reporter | HEK293 hcDAF-12 lit1-tk-luc reporter; 0% DMSO, 100% Δ7-dafachronic acid | activation, % at 6.8 µM | actives 1.4% (n = 370,000);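 active means activation above the mean of all tested compounds plus 3 SD, cut at about 5.5% in these data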;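 further: 100% = response to 3 µM Δ7-dafachronic acid high control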
DAX1 inh-1: DAX1 (NR0B1) inhibitors on StAR promoter, primary screen, cell-based, luminescence, SF-1 (NR5A1), full-length DAX-1; inhibition, % at 6.8 µM; HEK293T StAR-luciferase reporter, SF-1/DAX-1 repression relief; AID 652010, 2013; actives 1.1% (n = 370,000);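 active means inhibition above the mean over all tested compounds plus 3 SD, cut at about 3.6% in these data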;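 further: 0% = DAX-1 cells with DMSO and 100% = cells lacking DAX-1 with DMSO; higher inhibition means more luminescence from relief of DAX-1 repression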
FXN GAA850 act: FXN promoter activators, primary screen, cell-based, luciferase luminescence, HEK293 lucGAA850 | activation, % at 6 µM | actives 0.56% (n = 360,000) | HEK293 lucGAA850 FXN promoter luciferase reporter, 24 h; percent of 10 µM SAHA response | AID 540364, 2011;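 active means activation above the average of all compounds screened plus 3 SD, cutoff fixed separately per campaign, cut at about 7.5% in these data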;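 further: 0% = DMSO wells and 100% = 10 µM SAHA wells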
DAX1 inh-2: DAX1 (NR0B1) inhibitors, primary screen, cell-based, HEK293, Gal4-DAX1, luciferase luminescence. Nuclear receptor subfamily 0 group B member 1 (Homo sapiens), P51843. HEK293 Gal4-DAX1 luciferase reporter. inhibition, % at 6.75 µM. actives 0.99% (n = 340,000);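 active means inhibition above the mean over all tested compounds plus 3 SD, cut at about 4.2% in these data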;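 further: 0% = DAX1-transfected cells with DMSO and 100% = empty-vector control cells with DMSO; inhibition shows as a rise in luminescence from relieved DAX1 repression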
hgDAF12 ag: H. glycines DAF-12 receptor agonists, confirmation, cell-based, luminescence, HEK293, GAL4-LBD fusion; shares compounds with hgDAF12 agonist; HEK293 GAL4-hgDAF12 luciferase reporter, agonist mode; percent of butyrate response; activation, % at 6.8 µM; actives 80% (n = 3,300);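 active means mean activation over triplicate wells above the hit cutoff derived from the earlier primary screen, cut at about 11% in these data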;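 further: 0% = DMSO low control and 100% = 2 mM sodium butyrate high control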
LXRb DAF12 ctr: LXR agonists, Gal4 luciferase reporter, confirmation, counter-screen for hgDAF-12 agonist project, cell-based, luminescence, HEK293, H. glycines campaign. activation, % at 6.8 µM. 3,300 tested, under 10 active. AID 743051, 2013. shares compounds with hgDAF12 agonist. 24 h;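 active means mean activation of the triplicate above a set limit carried over from the primary screen, none filed active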
Target sequence (P55055 whole entry, looked up, the tested form may be a part): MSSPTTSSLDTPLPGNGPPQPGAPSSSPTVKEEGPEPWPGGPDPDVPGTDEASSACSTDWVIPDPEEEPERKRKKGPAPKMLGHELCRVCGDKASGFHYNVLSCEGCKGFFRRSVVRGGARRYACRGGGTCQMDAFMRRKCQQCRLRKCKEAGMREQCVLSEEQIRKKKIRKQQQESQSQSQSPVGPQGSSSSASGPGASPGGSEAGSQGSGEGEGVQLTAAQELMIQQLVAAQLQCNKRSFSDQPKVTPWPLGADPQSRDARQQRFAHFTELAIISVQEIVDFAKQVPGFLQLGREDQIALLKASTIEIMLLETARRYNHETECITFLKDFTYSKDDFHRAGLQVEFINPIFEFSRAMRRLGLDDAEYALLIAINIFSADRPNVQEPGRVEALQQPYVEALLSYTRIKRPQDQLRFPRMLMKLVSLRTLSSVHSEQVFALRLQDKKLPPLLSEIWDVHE
An asterisk follows results filed as active; / = not tested or not shown. Sampled rows, rich in hits. Any-hit rate of the full collection: about 4.5%.

SMILES	ssDAF12 agonist	hgDAF12 agonist	hcDAF-12 act	DAX1 inh-1	FXN GAA850 act	DAX1 inh-2	hgDAF12 ag	LXRb DAF12 ctr
Nc1c(OS(=O)(=O)c2ccccc2)cccc1OS(=O)(=O)c1ccccc1	0	18*	1	4	4	3	14*	1
COc1cc(C2Nc3ccccc3C(=O)N2c2ccc(Cl)cc2)c(Cl)cc1OCC(=O)O (stereo not given)	1	14*	5	4.0*	5	3	9	1
Cc1ccc(-c2nn(-c3ccc(F)cc3)cc2C(=O)N2CCN(C3CCS(=O)(=O)C3)CC2)cc1 (stereo not given)	-1	2	0	1	1	1	/	/
O=C(Nc1ccc(Cl)cn1)c1ccc2c(Cl)c3c(nc2c1)CCC3	-1	15*	2	2	4	3	8	1
CN=c1scc(-c2ccccc2F)n1/N=C(\C)c1cccnc1	0	15*	4	3	5	2	12*	1
CC(OC(=O)c1nc(Cl)ccc1Cl)C(=O)NCc1ccccc1 (stereo not given)	0	-1	1	1	-1	1	/	/
CCC[C@H]1[C@@H](OC(=O)N2CCCC2)CC[C@@]23CCCN2C(=O)CCC[C@@H]13	-1	3	-2	/	/	/	/	/
C/C(=N\N1CCN(C2c3ccccc3-c3ccccc32)CC1)c1cccnc1	-1	2	-2	0	4	0	/	/
O=C(NCc1ccc(C(=O)NCC2CCCO2)cc1)c1cccc(Br)c1 (stereo not given)	-1	-1	-1	0	/	/	/	/
Cc1occc1C(=O)N/N=C/c1cnn(C)c1C	0	16*	3	3	2	2	9	0
CCC(=O)c1ccc(OCc2ccc(C(=O)OC)cc2)cc1	1	16*	5	3	5	-2	15*	1
COc1cccc2sc(N(CCCN(C)C)C(=O)c3ccc(S(=O)(=O)N4CCc5ccccc5C4)cc3)nc12	-1	2	1	0	0	0	/	/
O=C(CSc1nnc2ccc(-c3ccccn3)nn12)N1CCCC1	-1	-4	-1	0	0	0	/	/
COc1cccc(/C=N/n2cnc3ccccc32)c1OC	0	14*	4	3	4	2	14*	1
CCOc1ccc(-c2cnc3cccnn23)cc1	0	15*	4	4	1	/	11*	0
O=C(NCCc1c[nH]c2ccccc12)[C@H](Cc1c[nH]c2ccccc12)NC1(C(=O)NC2CCCCC2)CCCCCCC1	0	-1	1	/	/	/	/	/
Nc1nc2ccc(O)cc2s1	-1	-3	-1	0	-2	-2	/	/
O=C1/C(=C\c2ccncc2)CCc2ccccc21	-1	3	0	0	2	0	/	/
COC(=O)[C@]12C[C@H](CC(=O)N3CCN(C(=O)c4ccco4)CC3)C(=O)N(CCc3ccc(OC)c(OC)c3)C1=C[C@H](C1CCCC1)O[C@@H]2C	-2	-1	-1	-1	/	/	/	/
CCOC(=O)c1oc2c(c1C)C(=O)CCC2	-1	0	-1	1	-1	-1	/	/
O=C(Nc1cccc([N+](=O)[O-])c1)Nc1ccc2c(c1)OCCO2	0	13*	4	2	-1	3	17*	1
O=C(Nc1ccccc1)O/N=C(\c1ccccc1)c1ccccn1	-1	16*	0	1	4	0	2	0
CCSc1nc2c([nH]c3ccccc32)c(=O)n1C	-1	-4	3	0	0	2	/	/
O=C(Nc1ccc(N2CCOCC2)cc1)c1nc2ccccc2s1	0	18*	4	4.3*	4	2	15*	1
CCCCc1ccc2nc(NC(=O)c3ccco3)sc2c1	0	22*	5	/	/	/	19*	1
SMILES	ssDAF12 agonist	hgDAF12 agonist	hcDAF-12 act	DAX1 inh-1	FXN GAA850 act	DAX1 inh-2	hgDAF12 ag	LXRb DAF12 ctr
O=C(NCC1COCCO1)C1CCN(S(=O)(=O)c2cccs2)CC1 (stereo not given)	-1	2	-1	0	/	/	/	/
O=C(NCc1ccccc1)c1cccc(COc2ccc3c(c2)CCC3)c1	-1	21*	3	2	4	-4	17*	1
CN(Cc1ccco1)S(=O)(=O)c1nnc(NC(=O)c2ccccc2Cl)s1	-1	3	1	0	2	-1	/	/
O=C(/C=C/c1ccc(Cl)c(Cl)c1)NC1=NCCS1	0	13*	3	1	4	1	10*	0
Nc1[nH]c(C(=O)c2ccccc2)c(-c2ccc(Br)cc2)c1C(=O)N1CCN(CCO)CC1	-2	3	0	/	/	/	/	/
O=C(NC1CC1)c1ccc(-c2cnc3cccnn23)cc1	-1	14*	1	4.4*	3	/	9	0
O=C(C=C1SCCS1)/C=C/c1ccco1	0	15*	4	3.7*	2	0	14*	1
Nn1c(C2CCCCC2)nc2ccccc2c1=O	-2	4	-2	0	-2	0	/	/
Cc1ccc2nc(NC(=O)c3ccc(Br)o3)sc2c1	1	15*	6.3*	2	5	4	17*	1
O=C(NCCc1ccccc1)c1ccc(-c2cccnc2)c2ccoc12	1	14*	1	4.3*	3	/	11*	0
CC(=O)Nc1ccc(OCC[n+]2cccc(C(N)=O)c2)cc1	-1	20*	-1	0	2	/	0	0
C[C@@H]1OC(C2CCCCC2)N(C)[C@H]2C[C@H]3c4[nH]c5cccc(-c6ccccc6)c5c4CCN3C[C@@H]12 (stereo not given in full)	-1	0	0	-1	/	/	/	/
c1ccn2cc(CSc3nnc4ccccn34)nc2c1	1.1*	14*	4	3.8*	6	3	14*	1
